Jurkat NFkB inh: lowers PMA/ionomycin-induced NF-kB signal in Jurkat cells; inhibition, % at 4 µM; actives 0.53% (n = 330,000); PMA/ionomycin-induced NF-kB luciferase reporter, luminescence; in the data active = inhibition above about 50%
CSC inhib: cancer stem cell inhibition. cancer stem cell-like cells viability, luminescence. inhibition, % at 7.5 µM. actives 1.1% (n = 300,000). AID 2717; in the data active = inhibition above about 75%; inconclusive = no clear call, values can overlap the other calls; tested in HMLE shEcad cells
697 NFkB inh: inhibitors of the PMA/ionomycin-induced NF-kB reporter in 697 B cells; 697 B-cell NF-kB luciferase reporter, 16 h; inhibition, % at 4 µM; actives 0.33% (n = 330,000); in the data active = inhibition above about 35%
aSyn UTR inh: MLPCN primary screen, SNCA 5' untranslated region; alpha-synuclein 5'UTR reporter, inhibitor activity; inhibition, % (tested at 7.5 µM); actives 0.82% (n = 300,000); AID 1813; in the data active = inhibition above about 60%; inconclusive = no clear call, values can overlap the other calls;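 also: H4 neuroglioblastoma cells stably carrying SNCA 5'UTR luciferase fusion; 0% = DMSO wells and 100% = positive control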
Gli-Sufu block: blocks Gli-Sufu signaling in a luciferase reporter; inhibition, % at 5 µM; Sufu-KO-LIGHT fibroblasts, Gli luciferase reporter luminescence; actives 0.74% (n = 340,000);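 active = inhibition above about 55%, limit read from the data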;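 also: 0% = DMSO-treated cells and 100% = wells with medium but no cells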
Mdm2-MdmX inh: inhibitors of human Mdm2/MdmX interaction. AID 485346. inhibition, % at 8 µM. actives 3% (n = 330,000). SaOS-2 split-luciferase Mdm2/MdmX complementation, luminescence. O15151+Q00987;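 active = inhibition of at least 50% at 8 µM in the primary screen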
Target sequence (O15151 whole entry, looked up): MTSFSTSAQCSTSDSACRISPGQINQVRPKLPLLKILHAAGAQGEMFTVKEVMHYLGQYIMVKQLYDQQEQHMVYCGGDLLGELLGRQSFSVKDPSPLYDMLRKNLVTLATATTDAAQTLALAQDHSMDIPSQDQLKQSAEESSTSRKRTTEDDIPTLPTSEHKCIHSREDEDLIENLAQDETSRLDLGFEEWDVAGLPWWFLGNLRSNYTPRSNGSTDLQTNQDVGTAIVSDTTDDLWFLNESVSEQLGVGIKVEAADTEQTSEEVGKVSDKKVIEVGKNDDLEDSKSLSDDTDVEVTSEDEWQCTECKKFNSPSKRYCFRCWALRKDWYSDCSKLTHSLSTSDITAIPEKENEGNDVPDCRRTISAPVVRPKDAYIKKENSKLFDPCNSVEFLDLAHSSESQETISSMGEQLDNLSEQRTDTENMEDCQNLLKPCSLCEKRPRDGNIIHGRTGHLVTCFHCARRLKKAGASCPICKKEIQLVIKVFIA
Target sequence (Q00987 whole entry, looked up): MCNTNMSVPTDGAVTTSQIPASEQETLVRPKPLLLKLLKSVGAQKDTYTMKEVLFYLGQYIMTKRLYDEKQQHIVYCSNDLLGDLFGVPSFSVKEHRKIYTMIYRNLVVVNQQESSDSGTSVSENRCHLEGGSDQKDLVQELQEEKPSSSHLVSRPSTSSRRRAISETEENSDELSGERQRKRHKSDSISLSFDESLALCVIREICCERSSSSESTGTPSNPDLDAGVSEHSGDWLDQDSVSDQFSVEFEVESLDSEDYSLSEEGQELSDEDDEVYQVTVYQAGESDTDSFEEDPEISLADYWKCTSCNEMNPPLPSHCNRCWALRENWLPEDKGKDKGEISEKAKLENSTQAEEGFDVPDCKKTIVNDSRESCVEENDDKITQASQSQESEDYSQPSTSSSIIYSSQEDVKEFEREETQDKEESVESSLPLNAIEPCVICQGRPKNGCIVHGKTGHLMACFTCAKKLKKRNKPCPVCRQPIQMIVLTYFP
Mdm2-MdmX conf: human Mdm2/MdmX binding inhibition, confirmed; inhibition, % at 8 µM; actives 55% (n = 10,000); shares compounds with Mdm2-MdmX inh; AID 489028; luminescent assay; in the data active = inhibition above about 40%
FLuc counter: inhibits full-length luciferase, flagging false Mdm2/MdmX hits. shares compounds with Mdm2-MdmX inh. SaOS-2 full-length luciferase counterscreen, luminescence. inhibition, % at 8 µM. actives 77% (n = 6,200). AID 504607;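 active = mean inhibition at 8 µM reaching about 37%, which flags the compound as non-specific, limit read from the data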;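 also: p53-null SaOS-2 cells with luciferase driven by a doxycycline-inducible promoter; compound on cells about two nights before reading with doxycycline added after day one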
An asterisk follows results filed as active; ? = inconclusive; nt = no result given; + = active, no number. Only some compounds are listed: those with a hit (about 4.5% of all), similar ones and a draw of the others.

SMILES	Jurkat NFkB inh	CSC inhib	697 NFkB inh	aSyn UTR inh	Gli-Sufu block	Mdm2-MdmX inh	Mdm2-MdmX conf	others
O=C1N/C(=N\N=C\c2cccs2)SC1Cc1ccc(Cl)cc1Cl (stereo not drawn)	8.5	38.7	-16.2	-41.8	-4.2	73.9*	51.5*	FLuc counter=69.6*
CCN(CC(O)COc1ccc(OCC(O)CN(CC)C2CCCCC2)cc1)C1CCCCC1 (stereo not drawn)	-21.5	7.7	-15.3	-40.0	21.4	69.2*	12.4
CCOC(=O)c1cc(CC)sc1NC(=O)CN1C(=O)C(=O)N(CC(C)C)C1=O	-2.6	9.7	10.2	-9.3	-7.6	-3.4	nt
CCN(CC)CCn1c(SCC(=O)NCc2ccccc2)nc2c(sc3ccccc32)c1=O	-11.5	-2.3	-14.1	-20.1	15.6	74.8*	28.0
O=C(O)c1sccc1SCc1ccc(Cl)c(Cl)c1	-12.9	23.7	-19.4	-18.9	11.5	-8.0	nt
COc1ccccc1C(=O)NCC(=O)N1CC=C(c2ccccc2)CC1	17.6	nt	22.7	nt	6.9	-0.2	nt
CCCn1c(NC(=O)c2ccco2)nc2ccccc21	2.1	1.4	0.1	-11.4	36.0	40.8	nt
O=C(N/N=C/c1cccs1)c1cccc(NC(=O)c2ccc(Cl)cc2)c1	-2.2	?	8.3	?	nt	57.0*	2.9
Cn1c2ccccc2c(=O)c2c(=O)n(C3CCCCC3)c(-c3ccco3)nc21	5.7	9.7	-13.3	-3.8	6.2	79.7*	65.8*	FLuc counter=90.0*
Cc1ccc(S(=O)(=O)NCC(c2ccccc2)N2CCN(CCC#N)CC2)cc1 (stereo not drawn)	-5.9	-3.5	6.4	4.2	4.4	-19.9	nt
Cc1ccccc1NC(=O)c1ccc(CN2CCC(Cc3ccccc3)CC2)cc1	43.5	-6.3	-21.1	-0.8	-3.8	57.6*	35.0	FLuc counter=81.8*
COc1c(OC)c(O)c2c(=O)c(O)c(-c3ccccc3)oc2c1OC	-4.5	5.4	14.7	0.5	1.8	81.4*	35.4
CCOC(=O)C1CCN(Cc2ccccc2C(F)(F)F)CC1	-13.5	-17.0	-16.0	30.6	-1.0	-24.6	nt
COc1ccc(NS(=O)(=O)c2cc(NC(=O)c3ccccc3)ccc2N2CCOCC2)cc1	28.5	29.4	-27.3	nt	-18.8	60.0*	31.8
Cc1ccccc1NS(=O)(=O)c1cc2c3c(c1)CC(=O)N3CCC2	4.6	-35.5	6.7	6.1	4.5	19.6	nt
Cc1cccc(/C=C/c2nc3ccccc3c(=O)[nH]2)c1	-44.6	41.2	-172.2	-93.7	-81.5	-17.8	nt
NS(=O)(=O)c1ccc(N2C(=O)C(=O)/C(=C(/O)c3ccccc3)C2c2ccc(Cl)cc2)cc1 (stereo not drawn)	-3.3	-2.8	9.9	3.2	4.9	9.1	nt
COc1ccc(-c2ccc(C#N)c(SCC(=O)Nc3sc4c(c3C#N)CCC4)n2)cc1OC	-15.3	53.0	-49.3	55.5	11.2	97.3*	62.8*	FLuc counter=102.1*
Cc1ccc(Cl)cc1NC(=O)CC(O)(C(F)(F)F)C(F)(F)F	6.7	41.8	-11.6	9.4	21.8	59.4*	27.5
Cc1ccc(NC(=O)C(C)N=C2NS(=O)(=O)c3ccccc32)cc1F (stereo not drawn)	-31.1	-8.5	-18.6	-95.7	-4.1	-15.4	nt
CCCCOc1ccc(Cl)cc1Nc1nc(NCCO)nc(N2CCCC2)n1	3.9	-1.7	5.5	-7.3	8.7	36.3	nt
O=C(C[n+]1ccn(-c2ccccc2)c1)c1ccc([N+](=O)[O-])cc1	16.2	-25.3	-1.1	8.8	29.4	-3.3	nt
Cc1cc(/C=N/n2c(COc3ccccc3)nc3ccccc3c2=O)c(O)c([N+](=O)[O-])c1	2.9	?	-55.0	13.0	9.7	58.6*	47.1*	FLuc counter=39.6*
COc1ccc(-c2cc(C3CCN(C(=O)OC(C)(C)C)CC3)[nH]n2)cc1	-7.1	7.1	-14.8	2.3	-24.4	33.6	nt
COc1ccc(CNC(=O)Cn2cnc3c(NCc4ccccc4)ncnc32)cc1	nt	nt	6.1	nt	-11.3	61.2*	27.9
SMILES	Jurkat NFkB inh	CSC inhib	697 NFkB inh	aSyn UTR inh	Gli-Sufu block	Mdm2-MdmX inh	Mdm2-MdmX conf	others
c1csc(C2=Nn3c(nnc3-c3ccncc3)SC2)c1	39.8	nt	0.8	32.6	14.7	75.1*	80.0*	FLuc counter=51.5*
COCCN1CCCC(CNCc2cn(C)nc2-c2ccc(Oc3ccccc3)cc2)C1 (stereo not drawn)	9.1	3.3	-1.5	8.5	31.0	71.3*	60.3*	FLuc counter=50.0*
C=C(C)Cn1c(CCCNC(=O)CCC)nc2ccccc21	-0.2	-8.3	-20.0	7.7	-3.1	19.2	nt
CC(Nc1nc(-c2ccc(F)cc2)cs1)c1nc2cc(Cl)c(N3CCCCC3)cc2n1CCCO (stereo not drawn)	5.8	26.9	-1.4	-2.8	45.2	74.8*	17.6
COc1ccc(/C(C)=N/NC(=O)c2nnn(-c3nonc3N)c2-c2cccs2)cc1	-17.9	-4.4	-10.4	6.7	nt	59.5*	-1.7
COc1ccc(-c2noc(=O)n2Cc2cc(C)ccc2C)cc1	29.1	62.4	9.3	-4.8	-2.8	48.2	nt
CCCCn1c(N)c(-c2nc3ccccc3s2)c2c([N+](=O)[O-])nn(CC)c(=O)c21	-14.5	-4.6	-23.7	5.1	5.5	38.7	nt
Cc1ccc(-c2nc(N3CCN(C)CC3)c3ccccc3n2)cc1	-11.1	7.4	-8.5	-29.5	2.8	15.0	nt
O=C(Nc1ccccc1N1CCOCC1)c1cc(-c2ccco2)nc2ccccc12	3.9	27.7	2.0	13.3	5.3	70.3*	53.2*	FLuc counter=68.5*
CC(=O)c1ccc(NC(=S)NC(C)c2ccc(Cl)cc2Cl)cc1 (stereo not drawn)	7.5	30.2	-7.3	-15.4	-1.0	29.9	nt
CCCCn1c(N)c(N(CCC(C)C)C(=O)c2ccc3c(c2)OCO3)c(=O)[nH]c1=O	-7.7	-5.2	18.2	4.7	29.9	15.9	nt
c1cncc(CNc2ncnc3ccc(-c4ccoc4)cc23)c1	31.1	-2.0	-1.9	nt	-39.4	70.4*	69.4*	FLuc counter=51.3*
O=C(/C=C/c1c(Cl)cccc1Cl)n1cccn1	7.0	-5.2	-5.8	-53.2	4.8	29.5	nt
Cc1cccc(NC(=O)/C(C#N)=C/c2cn(CC(=O)NCc3ccco3)c3ccccc23)c1C	-3.7	9.0	-0.8	20.9	-6.2	89.5*	49.4*	FLuc counter=64.5*
